Screening data from PubChem BioAssay.
HP1b binding inh: HP1-beta chromodomain-methylated histone interaction inhibition; P83916; AlphaScreen HP1-beta / biotin-H3K9me3 peptide binding; Potency, µM (doses to about 114 µM), usual class: inhibitors; hit rate 0.56% among 390,000; AID 540317; further: nearly all actives have a fitted effect of over 70% in size
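HP1-beta protein (50 nM final) preincubated 30 min at room temperature with biotinylated H3(1-18)K9me3 peptide (50 nM) in PBS pH 7.4, 0.01% Tween-20, then compound added for 30 min. AlphaScreen streptavidin donor/nickel chelate acceptor beads (10 ug/mL final), 30 min dark, luminescence read.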
G9a block: inhibitors of human histone lysine methyltransferase G9a; hit rate 8.8% among 350,000; Potency, µM (titrated, usually from 102 µM), hits mostly inhibitors; AID 504332; G9a H3K9 monomethylation, AlphaScreen, 2 h; further: nearly all actives have a fitted effect of over 75% in size
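G9a (20 nM) was preincubated 15 min with compound, then reacted 2 h at room temperature with 500 nM biotin-H3K9 peptide and 20 µM SAM. Monomethyl-H3K9 detected by AlphaScreen using anti-H3K9me1 antibody.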
JMJD2A Tudor: inhibitors of human JMJD2A Tudor domain; AlphaScreen JMJD2A-Tudor / H3K4me3 peptide binding; Potency, µM (top dose mostly 114 µM), actives largely listed as inhibitors; hit rate 4.4% among 390,000; further: nearly all actives have a fitted effect of over 50% in size
BAZ2B inh: BAZ2B (human) inhibition | Q9UIF8 | AlphaScreen BAZ2B-H3K14Ac peptide displacement | Potency, µM (doses to about 114 µM), usual class: inhibitors | hit rate 4.4% among 360,000; further: nearly all actives have a fitted effect of over 60% in size
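Complex of BAZ2B and biotin-H3K14Ac (50 nM apiece) forms over 30 min at RT, then faces library compounds up to 110 uM for another 30 min; AlphaScreen beads added, 20 min dark incubation, luminescence read.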
Sfp PPTase inh: blocks B. subtilis Sfp PPTase activity. Q9F4F7. Biochemical Sfp PPTase activity, qHTS. Potency, µM, most hits filed as inhibitors. hit rate 3.5% among 310,000. AID 1490;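 further: the enzyme is Sfp with the accession as filed and its product quenches rhodamine fluorescence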
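Fluorescence-quenching assay with 15 nM Sfp, 5 uM rhodamine-CoA and 12.5 uM BHQ-2-labelled ybbR peptide in pH 7.6 Hepes/MgCl2 buffer. Enzyme was pre-incubated with compound for 15 min at room temperature. Rate was taken from the 30-min fluorescence change (525/598 nm).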
TDP1 inh: inhibitors of human tyrosyl-DNA phosphodiesterase TDP1; Q9NUW8; hit rate 0.28% among 350,000; Potency, µM (highest dose often 130 µM), hits mostly inhibitors; recombinant TDP1, AlphaScreen DNA substrate cleavage; further: nearly all actives have a fitted effect of over 40% in size
Target sequence (Q9NUW8 whole entry, looked up): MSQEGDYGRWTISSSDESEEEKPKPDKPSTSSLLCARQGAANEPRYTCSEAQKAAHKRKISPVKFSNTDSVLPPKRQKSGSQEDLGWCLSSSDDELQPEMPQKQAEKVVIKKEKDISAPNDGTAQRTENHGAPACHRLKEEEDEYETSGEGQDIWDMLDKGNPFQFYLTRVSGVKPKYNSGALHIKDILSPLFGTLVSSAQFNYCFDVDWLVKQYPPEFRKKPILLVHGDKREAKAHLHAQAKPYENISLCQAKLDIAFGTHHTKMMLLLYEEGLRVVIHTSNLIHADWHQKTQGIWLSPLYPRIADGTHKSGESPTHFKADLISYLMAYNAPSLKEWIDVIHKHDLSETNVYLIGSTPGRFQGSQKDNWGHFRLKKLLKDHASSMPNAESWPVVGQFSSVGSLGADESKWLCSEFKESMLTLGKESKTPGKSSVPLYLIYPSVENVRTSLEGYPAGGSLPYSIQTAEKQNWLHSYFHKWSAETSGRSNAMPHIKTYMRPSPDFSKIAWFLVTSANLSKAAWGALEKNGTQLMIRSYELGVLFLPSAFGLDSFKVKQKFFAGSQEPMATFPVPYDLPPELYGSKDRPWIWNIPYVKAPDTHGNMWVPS
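Signal: AlphaScreen proximity between streptavidin donor and anti-FITC acceptor beads on intact substrate. Reaction: Tdp1 1 nM, substrate 15 nM final, 5 min RT after 15 min compound preincubation.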
Each line names hits and unclear results; the compound was inactive in the other large screens; ! = repeats disagree. Rows were chosen to be rich in hits. Some 12% of all compounds tested hit in one or more screens of this group. The call rests on the fitted dose curve; in most records, active means well fitted curve in the direction sought with a large enough effect; inconclusive means small, poorly fitted or top-dose-only effect, or another doubt; inactive means no such curve, though single readings can be large; an effect the other way counts as inactive or inconclusive.

Cc1onc(-c2c(F)cccc2Cl)c1C(=O)NCCc1ccncc1	none
Nc1cc(-c2ccccc2)c[nH]c1=O	JMJD2A Tudor inconclusive (no result: HP1b binding inh, G9a block, BAZ2B inh, Sfp PPTase inh)
COc1ccc(-n2cc(-c3ccc4c(c3)OCO4)n(CC(=O)Nc3cc(Cl)ccc3C)c2=O)cc1	G9a block inconclusive, BAZ2B inh 89µM (no result: Sfp PPTase inh)
O=C(NCc1ccco1)/C(=C\c1ccco1)NC(=O)c1ccc(Br)o1	Sfp PPTase inh 89µM
COCCNC(=S)NCc1cccs1	G9a block 28µM
CN(C)S(=O)(=O)c1cccc(NC(=O)c2ccc(N3CCCC3=O)cc2)c1	none (no result: G9a block, BAZ2B inh, Sfp PPTase inh)
Brc1ccccc1CN1CCN(Cc2c[nH]c3ccccc23)CC1	HP1b binding inh 40µM, JMJD2A Tudor 0.79µM (no result: G9a block, BAZ2B inh, Sfp PPTase inh, TDP1 inh)
C#CCOCCOCCOCCNc1nc(N2CCN(C(=O)Cn3cc(CCCN=C(N)N)nn3)CC2)nc(N2CCN(C(=O)Cn3cc(CC(C)O)nn3)CC2)n1 (configuration not stated)	none (no result: G9a block, BAZ2B inh, Sfp PPTase inh, TDP1 inh)
CCn1nc(C)cc1-c1nnc(Sc2ncc([N+](=O)[O-])s2)n1C	G9a block 6.3µM, JMJD2A Tudor inconclusive, Sfp PPTase inh 45µM (no result: TDP1 inh)
CCCCN(Cc1ccc(C(=O)N[C@H](C(=O)O)C(C)C)cc1)C(=O)C(c1ccccc1)c1ccccc1	JMJD2A Tudor 89µM (no result: G9a block, BAZ2B inh, Sfp PPTase inh, TDP1 inh)
O=C(Nc1ccc(F)cc1)c1ccc(Cn2nc(N3CCN(c4ccccc4)CC3)ccc2=O)o1	JMJD2A Tudor inconclusive (no result: Sfp PPTase inh)
COc1ccc(NC2CCCN(C(=O)c3csc(C)n3)C2)cc1 (configuration not stated)	none (no result: G9a block)
CN1CCCN(Cc2ccccc2Br)CC1	HP1b binding inh inconclusive, G9a block 22µM, JMJD2A Tudor 0.89µM, BAZ2B inh inconclusive, Sfp PPTase inh 79µM
Cc1cccc(-c2nn(-c3ccccc3)cc2C(=O)N(C)CC(=O)Nc2ccc(N3CCOCC3)cc2)c1	G9a block 7.94µM, BAZ2B inh inconclusive (no result: Sfp PPTase inh, TDP1 inh)
CCOc1cc(C(=S)N2CCCCC2)ccc1OS(=O)(=O)c1ccc(Br)cc1	none
Cc1ccc(C)c(NC(=S)N/N=C/C(C)c2ccccc2)c1 (configuration not stated)	G9a block 35µM, BAZ2B inh inconclusive
CCC1CC=CC2C1C(=O)N(Cc1ccccc1)C2c1ccc(OC)c(Cl)c1 (configuration not stated)	Sfp PPTase inh inconclusive (no result: G9a block, BAZ2B inh)
COc1ccc2oc(-c3ccco3)cc(=O)c2c1	G9a block 45µM, Sfp PPTase inh inconclusive
CC(C)(C)OC(=O)Cc1nnc(-c2nc3ccccc3[nH]2)s1	none (no result: HP1b binding inh, G9a block, BAZ2B inh, Sfp PPTase inh)
c1ccc(-c2ccccc2OCCCN2CCCCC2)cc1	G9a block 8.9µM, JMJD2A Tudor 7.9µM, BAZ2B inh inconclusive
Cc1ccc(-n2c(SCC(=O)OC(C)C)nnc2-c2ccco2)cc1	Sfp PPTase inh inconclusive
Cc1ccc(C(=O)NCC(=O)NCC(c2cccs2)N2CCOCC2)cc1C (configuration not stated)	none (no result: Sfp PPTase inh)
Cc1ccc(NC(=O)Nc2ccc3nc(N4CCN(C)CC4)cc(C)c3c2)cc1C	G9a block inconclusive (no result: Sfp PPTase inh)
O=C(N/N=C/c1ccccc1C(=O)O)c1ccncc1	none (no result: TDP1 inh)
CCCCNC(=O)CSc1nc2ccccc2nc1Cc1ccc(Cl)cc1	none (no result: Sfp PPTase inh)
CC[C@H](C)[C@@H](NC(=O)O[C@@H]1C(=O)c2ccc(OC)cc2O[C@H]1c1cccc(C(F)(F)F)c1)C(=O)OC	none (no result: HP1b binding inh, G9a block, JMJD2A Tudor, BAZ2B inh)
O=C=Nc1ccc(Cc2ccc(N=C=O)cc2)cc1	none (no result: HP1b binding inh, G9a block, JMJD2A Tudor, BAZ2B inh, Sfp PPTase inh)
Cc1cc2ncn(CC(O)COC3CCCCC3)c2cc1C (configuration not stated)	none (no result: BAZ2B inh, TDP1 inh)
Cc1ccc(S(=O)(=O)NCCSCc2ccccc2)cc1	G9a block 10µM
O=S(=O)(c1ccc(F)cc1)N1CCN(CC(O)COCc2ccccc2)CC1 (configuration not stated)	HP1b binding inh inconclusive, JMJD2A Tudor 5.6µM (no result: G9a block, BAZ2B inh, Sfp PPTase inh, TDP1 inh)
S=c1[nH]nc(Cc2c[nH]c3ccccc23)o1	G9a block 1.6µM, JMJD2A Tudor 79µM
Cc1nn(Cc2ccc(C(=O)NC3CCCCC3)o2)c(C)c1Br	none
Cc1ccccc1CNc1nc(N(C)C)nc2c1cnn2C	none (no result: Sfp PPTase inh)
CCOc1cc(C2C(C(=O)OC)=C(C)NC3=C2C(=O)c2ccccc23)cc(Cl)c1O (configuration not stated)	G9a block inconclusive, BAZ2B inh inconclusive (no result: Sfp PPTase inh, TDP1 inh)
O=C(Nc1nnc(S(=O)(=O)N2CCCCCC2)s1)c1ccccc1Cl	G9a block 10µM!, JMJD2A Tudor inconclusive, BAZ2B inh inconclusive
COc1ccc(N2CCN(c3nc(Cl)nc(Nc4ccc(F)cc4)n3)CC2)cc1	G9a block 10µM, BAZ2B inh inconclusive
COc1ccc(S(=O)(=O)Nc2ccc3c(c2)OCO3)cc1OC	G9a block 50.1µM
c1ccc2c(OCCCN3CCCCCC3)cccc2c1	HP1b binding inh inconclusive, JMJD2A Tudor 22µM, BAZ2B inh 56µM (no result: G9a block, TDP1 inh)
COc1cccc(C2NC(=O)NC(O)(C(F)(F)F)C2C(=O)c2cccnc2)c1OC (configuration not stated)	G9a block 50.1µM
O=[N+]([O-])c1cccnc1SCc1c(F)cccc1Cl	BAZ2B inh inconclusive (no result: G9a block)
COc1ccc(N2CCN(C(=O)C3CCCN(S(=O)(=O)c4ccc(C)cc4)C3)CC2)cc1 (configuration not stated)	HP1b binding inh inconclusive, G9a block inconclusive, BAZ2B inh 40µM (no result: TDP1 inh)
Cc1ccccc1NS(=O)(=O)c1nnc(NC(=O)c2ccccc2C)s1	JMJD2A Tudor inconclusive, BAZ2B inh 28µM!
Cc1ccccc1N(CC(=O)Nc1ccc(S(=O)(=O)N2CCOCC2)cc1)S(C)(=O)=O	none
COc1ccc(Br)cc1/C=C(\C(=O)O)c1ccc(S(=O)(=O)N2CCCC2)s1	JMJD2A Tudor 89.1µM, TDP1 inh inconclusive (no result: G9a block, BAZ2B inh, Sfp PPTase inh)
Cc1cc(C)nc(SCc2ccc(C(=O)N/N=C/c3ccc(C(=O)O)cc3)cc2)n1	none
COc1ccc(-c2nc(CN3CCC(C(=O)NCCCN4CCN(c5ccccc5F)CC4)CC3)c(C)o2)cc1OC	BAZ2B inh inconclusive (no result: Sfp PPTase inh)
CCOc1ccc(NS(=O)(=O)c2csc(C(N)=O)c2)cc1	none (no result: TDP1 inh)
CC(C)C(CCNC1CCN(C)CC1)c1ccc(Cl)cc1 (configuration not stated)	G9a block inconclusive, JMJD2A Tudor 56µM (no result: TDP1 inh)
CCCCCCCC(=O)N1c2ccccc2NC(=O)C1CC(=O)Nc1ccc(C(=O)O)cc1 (configuration not stated)	none
CC[n+]1c(/C=C2\C=C(C)CC(C)(C)C2)sc2ccccc21	G9a block inconclusive, JMJD2A Tudor 40µM, BAZ2B inh 56µM, Sfp PPTase inh 11µM
CC(C)(C)c1cc(OC(=O)c2ccccc2F)ccc1O	none (no result: G9a block)
Cc1ccc2c(CNCCc3ccccc3)c(C(=O)O)n(Cc3ccccc3C)c2c1	none (no result: Sfp PPTase inh)
CCOC(=O)c1cccc(OCC(O)CNCCOc2ccccc2F)c1 (configuration not stated)	HP1b binding inh 71µM, G9a block 50µM, JMJD2A Tudor 18µM, BAZ2B inh inconclusive
